Bioassay records as filed in PubChem BioAssay.
Nrf2 block – Nrf2 qHTS screen for inhibitors; A549 ARE-Fluc reporter, luciferase luminescence, 18-24 h; Potency, µM (doses to about 46 µM), usual class: inhibitors; 360,000 tested, 2.1% active; AID 504444, 2011; also: nearly all actives have a fitted effect of over 60% in size
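Nrf2 function is reported as luminescence of an ARE-controlled luciferase in A549 cells. Compounds were tested at several concentrations, and a CellTiter-Fluor read on the same wells flagged cytotoxicity.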
Nrf2 activator – qHTS of Nrf2 Activators; AREc32 ARE-luciferase reporter (MCF7-derived line), luminescence, 24 h; Potency, µM (top dose mostly 46.1 µM), actives largely listed as activators; 410,000 tested, 0.31% active; also: nearly all actives have a fitted effect of over 65% in size
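AREc32 cells carrying an ARE-driven firefly luciferase reporter were seeded at 1000 cells/well in OPTI-MEM with 5% FBS, then exposed to compound for 24 hr at 37 deg C. Luminescence was read with Steady-Glo after 30 min at RT.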
A549 viability – Nrf2 qHTS screen for inhibitors: counterscreen for cytotoxicity | A549 ARE-Fluc cells, CellTiter-Fluor viability, 18-24 h | Potency, µM (series often up to 46 µM), actives largely listed as inhibitors | 390,000 tested, 0.16% active | AID 504648, 2011
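A549 ARE-Fluc cells in 5% FBS OPTI-MEM, 5000 cells/well, rested 2 h then exposed to compounds in concentration-response for 18-24 h at 37 °C. Viability by CellTiter-Fluor fluorescence (Ex 405/Em 525) after 30 min; luciferase luminescence (BugLite, 15 min, RT) read afterwards.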
PINK1 modulator – A Quantitative High throughput Screen to Identify Chemical Modulators of PINK1 Expression; Potency, µM (top dose mostly 76.6 µM), actives largely listed as activators; 410,000 tested, 0.2% active; PINK1 immunofluorescence, high-content cytometry, 24 h; active = well fitted activation curve with a large enough effect; inconclusive = small, poorly fitted or top-dose-only effect; cell line not stated here; also: nearly all actives have a fitted effect of over 65% in size
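PINK1 protein, normally rapidly degraded, was detected by immunofluorescence after 24 hour compound treatment of a stable cell line. Titration data (5 concentrations) came from laser-scanning cytometry, with CCCP-treated wells as controls.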
Epigenetic derep – Quantitative High-Throughput Screen for Regulators of Epigenetic Control; Potency, µM (top dose mostly 53.9 µM), hits mostly activators; murine LDR cells, GFP reporter derepression, 30 h; 280,000 tested, 0.2% active; also: nearly all actives have a fitted effect of over 60% in size
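Reporter derepression read as number of fluorescent GFP-positive objects, 20-120 um in size, counted by laser-scanning cytometer. Mouse LDR line with an epigenetically silenced CMV-GFP locus; compound incubation 30 h, 37 C.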
A number is an active result; – = inactive; ? = inconclusive; · = not tested or not shown; [ ] = dose if it differs, or a comment. Shown are actives, neighbours in structure and some others; about 2.4% of the full set was active somewhere. Unless noted, calls follow the shape of the dose curve; as a rule, active = well fitted curve in the direction sought with a large enough effect; inconclusive = small, poorly fitted or top-dose-only effect, or another doubt; inactive = no such curve, though single readings can be large; an effect the other way counts as inactive or inconclusive.

SMILES	Nrf2 block	Nrf2 activator	A549 viability	PINK1 modulator	Epigenetic derep
N/C(=N\OC(=O)c1ccc(Cl)cc1)c1nonc1N	?	–	?	7.9µM	–
Cc1cc(Cl)ccc1NC(=O)CCS(=O)(=O)c1ccc2c(c1)CC(C)N2C(=O)C1CC1 (stereo unspecified)	?	–	–	–	–
CC(=O)Nc1ccc(S(=O)(=O)N2CCCC(C(=O)N3CCN(c4ccccc4)CC3)C2)cc1 (stereo unspecified)	?	–	–	–	·
Cc1c(C(=O)NCC(C)(C)N2CCOCC2)cnn1-c1nccc(-c2cccs2)n1	·	·	·	–	·
CCn1c(=O)c2sccc2n2c(CCC(=O)Nc3ccc(C(C)C)cc3)nnc12	?	–	–	–	–
Cn1nnnc1Sc1ncnc2scc(-c3ccccc3Br)c12	21µM	?	–	–	·
CC(C)Cn1c(SC(C)C(=O)Nc2ccc3c(c2)OCCO3)nc2ccccc2c1=O (stereo unspecified)	–	–	–	–	–
CCN(CC)S(=O)(=O)c1cccc(NC(=O)Nc2cccc(C(F)(F)F)c2)c1	2.59µM	–	?	?	–
CCCCN(CC)CCNC(=O)c1cc2c(=O)oc3ccc(C)cc3c2s1	–	–	–	–	–
Cc1ccc(C(=O)N(Cc2cc3cccc(C)c3nc2N2CCC(O)CC2)C2CC2)cc1	·	·	·	–	·
COc1ccccc1C(=O)N[C@@H]1c2ccccc2C2(CCN(Cc3ccc4c(c3)OCO4)CC2)[C@H]1O	·	·	·	–	·
Cc1nc(SCc2nc3cc(Cl)c(F)cc3[nH]2)c2oc3ccccc3c2n1	?	–	?	14µM	·
Cc1ccc(OCc2nnc(SCc3ccc(C#N)cc3)n2-c2ccc(C)cc2)cc1	18µM	–	?	–	–
C[C@@H]1CN([C@H](C)CO)C(=O)c2cc(NC(=O)Nc3ccc(C(F)(F)F)cc3)ccc2O[C@H]1CN(C)S(=O)(=O)c1ccccc1	16µM	–	?	–	·
CN(C)S(=O)(=O)c1ccc(NC(=O)N2CCN(c3cccc(C(F)(F)F)c3)CC2)cc1	23.1µM	–	?	–	–
CCN1C(=O)/C(=C\C=C\c2ccccc2[N+](=O)[O-])SC1=S	–	5µM	?	–	–
CSc1ccc(C(=O)C2CCCN(C(=O)c3nn(C)c(=O)c4ccccc34)C2)cc1 (stereo unspecified)	18µM	–	–	–	–
Cc1oc(-c2cccc(NC(=O)C3CCCN(C)C3)c2)nc1CNC(=O)c1coc2c1C(=O)CCC2 (stereo unspecified)	·	·	·	–	·
O=C(Cc1cccs1)Nc1ccc(Cl)c(S(=O)(=O)N2CCOCC2)c1	16µM	–	–	–	·
Cc1ccccc1OCC(=O)Nc1cc(C)c(O)c(-c2nc3ccccc3o2)c1	·	·	·	–	·
CN(CC(=O)Nc1ccc(F)cc1)c1ccc(S(=O)(=O)N2CCCCC2)cc1[N+](=O)[O-]	13µM	–[9.22 µM]	–	–	–
CCCC(=O)NC(=S)Nc1ccc(N2CCN(C(=O)c3cccs3)CC2)cc1	15µM	–	–	–	–
COc1ccc(CNC(=O)C2CCCN(S(=O)(=O)c3ccc4c(c3)CCCN4C(C)=O)C2)cc1 (stereo unspecified)	21µM	–	–	–	–
OC(c1cccnc1)c1ccc2c(c1)CN(Cc1ccc(-c3ccccc3Cl)o1)CCO2 (stereo unspecified)	·	·	·	–	·
Cc1ccc(CCNC(=O)c2c(C)oc3ncnc(N4CCOCC4)c23)cc1	?	–	–	–	–
SMILES	Nrf2 block	Nrf2 activator	A549 viability	PINK1 modulator	Epigenetic derep
Cc1cccc2cc(CN(CC3CCCO3)C(=O)c3ccccc3F)c(N(C)C)nc12 (stereo unspecified)	·	·	·	–	·
CCc1ccc(CNC(=O)Cn2ccc3cc(S(=O)(=O)N4CCCCCC4)ccc32)cc1	–	–	–	–	?
Cc1cc(C(=O)Nc2ccccc2[N+](=O)[O-])cs1	?	11µM	–	–	·
CC(=O)N1CCCc2cc(S(=O)(=O)N3CCCC(C(=O)N4CCN(c5ccccc5)CC4)C3)ccc21 (stereo unspecified)	13µM	–	–	–	–
O=C(N[C@@H]1c2ccccc2C2(CCN(Cc3c(O)ccc4ccccc34)CC2)[C@H]1O)c1ccccc1	·	·	·	–	·
N=c1c(C(=O)NCc2ccco2)cc2c(=O)n3ccccc3nc2n1Cc1ccc(Cl)cc1	?	–	?	–	7.1µM
CCSc1nc2sc3c(c2c(=O)n1-c1ccc(OC)cc1)CCN(C)C3	23µM	–	–	–	–
C[C@H](CO)N1C[C@H](C)[C@@H](CN(C)S(=O)(=O)c2ccccc2)Oc2c(NC(=O)Nc3ccc(C(F)(F)F)cc3)cccc2C1=O	?	–	–	–	·
COc1cc(C(=S)N2CCN(C)CC2)ccc1OCC(=O)NCc1ccccc1	–	–	–	–	–
C=CCOc1ccc2cccc(/C=N/NC(=O)c3cc4cc([N+](=O)[O-])ccc4s3)c2c1	–	–	–	20µM	?
COc1cccc(C(=O)NC2CCCc3c2cnn3-c2ccc(C)c(C)c2)c1OC (stereo unspecified)	?	–	–	–	·
COc1ccccc1-c1ccc(C(=O)NCCN2CCOCC2)c(N2CCN(c3ccccc3F)CC2)n1	·	·	·	–	·
CSc1nnc(CCNC(=O)c2ccc(-c3cccc(F)c3)cc2)n1-c1ccc(F)cc1	·	·	·	–	·
COc1ccc(C2Nc3ccccc3C(=O)N2Cc2cccc(-c3ccccc3)c2)cc1COc1ccc(NC(C)=O)cc1 (stereo unspecified)	?	·	–	·	·
COc1ccc(-c2c[n+]3c(n2-c2ccccc2)SCC3)cc1OC	–	–	–	–	–
CCCc1cc(=O)[nH]c(Nc2ccc(C)c(O)c2)n1	–	–	–	–	–
O=C(Nc1ccc([N+](=O)[O-])cc1Cl)c1ccccc1O	23µM	·	?	?	·
COc1ccc(S(=O)(=O)N2CCC(c3nc4ccccc4s3)CC2)cc1OC	–	–	–	–	–
COc1ccc(OC)c(CC(=O)Nc2cc(S(=O)(=O)N3CCCCC3)ccc2C)c1	21µM	–	–	–	·
Cc1cc(CNC(=O)c2cnn(-c3nccc(-c4cc(C)sc4C)n3)c2C2CC2)on1	·	·	·	–	·
COC(=O)C/C=C\[C@@H](C)[C@@H]1C=C[C@H](OC(C)=O)[C@H](COC(C)=O)O1	·	·	·	·	–[10.1 µM]
O=C(NN1C(=O)/C(=C/c2ccc(O)c([N+](=O)[O-])c2)SC1=S)c1ccccc1Cl	?	–	3.7µM	–	–
Cc1ccccc1NC(=O)/C(C#N)=C\c1ccsc1	?	8.9µM	–	–	–
N#Cc1nc(-c2ccc(OCc3ccccc3Cl)cc2)oc1N1CCC(C(N)=O)CC1	–	·	–	–	·
COc1cc(Cl)c(NC(=O)CN(C)S(=O)(=O)c2ccc3c(c2)CCCC(=O)N3)c(OC)c1	–	–	–	–	–
O=C(C[n+]1ccccc1Cl)c1ccc2ccccc2c1	·	·	·	–	·
Cc1ccc(Oc2nc3ccccn3c(=O)c2/C=C(\C#N)c2nc3ccccc3s2)c(C)c1	–	–	–	–	–
O=C(NC(=S)Nc1ccc(N2CCCCC2)c(Cl)c1)c1ccc2c(c1)OCCO2	9.2µM	–	–	–	–
Cc1cccc(NS(=O)(=O)c2ccc(NC(=O)N3CCCC3)cc2)c1	·	–	–	–	–
CCc1ccccc1OCC(=O)Nc1ccc(N2CCCC2)cc1C	–	–	–	28µM	·
